ELG1 genotoxic: qHTS screen for small molecules that induce genotoxicity in human embryonic kidney (HEK293T) cells expressing luciferase-tagged ELG1; HEK293T ELG1-luciferase reporter, luminescence, 16 h; Potency, µM (series often up to 46 µM), inactives show at the highest dose activity change, positive = activation, hits mostly activators; actives 1.3% (n = 330,000); further: % of control where 0% means no effect; nearly all actives have a fitted effect of over 60% in size
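Genotoxic stress is detected as increased luminescence from luciferase-tagged ELG1 in HEK293T cells, measured with ONE-Glo after a 16 hr treatment at 37 °C.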
FLuc counter: qHTS profiling assay for firefly luciferase inhibitor/activator using purifed enzyme and Km concentrations of substrates (counterscreen for miR-21 project); purified FLuc, Km substrates, luminescence inhibition; Potency, µM (titrated, usually from 57.5 µM), inactives show at the top dose activity change, negative = inhibition, usual class: inhibitors; actives 6.9% (n = 360,000); AID 588342, 2011;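 further: plate controls were vehicle for no effect and reference inhibitor for full effect; nearly all actives have a fitted effect of over 55% in size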
Target sequence (P08659 whole entry, looked up): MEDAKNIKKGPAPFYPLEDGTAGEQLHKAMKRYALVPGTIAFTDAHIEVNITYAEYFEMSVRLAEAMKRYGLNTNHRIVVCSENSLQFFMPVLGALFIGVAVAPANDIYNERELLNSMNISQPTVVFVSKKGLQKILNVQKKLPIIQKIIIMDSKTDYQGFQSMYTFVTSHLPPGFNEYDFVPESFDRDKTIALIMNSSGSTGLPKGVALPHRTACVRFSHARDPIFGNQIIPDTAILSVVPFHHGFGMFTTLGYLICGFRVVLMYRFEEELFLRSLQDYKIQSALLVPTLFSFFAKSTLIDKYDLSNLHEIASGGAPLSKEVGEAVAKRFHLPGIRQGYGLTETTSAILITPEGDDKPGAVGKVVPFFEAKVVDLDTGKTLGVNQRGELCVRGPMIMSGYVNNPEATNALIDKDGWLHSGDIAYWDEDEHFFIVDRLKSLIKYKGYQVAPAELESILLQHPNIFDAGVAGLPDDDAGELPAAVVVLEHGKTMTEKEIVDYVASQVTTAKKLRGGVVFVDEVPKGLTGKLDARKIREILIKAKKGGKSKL
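Purified P. pyralis luciferase, 10 nM final, with Km-level 10 uM D-luciferin and 10 uM ATP in 50 mM Tris acetate pH 7.5, 10 mM Mg acetate, 0.01% Tween-20, 0.05% BSA; 6-point qHTS titration about 60 µM downward; luminescence read.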
Rab9 prom act: qHTS Assay for Rab9 Promoter Activators | Huh7 Rab9 promoter-luciferase reporter, luminescence, 24 h | Potency, µM (doses to about 9.22 µM), for the others: at the highest dose activation, negative = inhibition, hits mostly activators | actives 2.8% (n = 320,000) | AID 485297, 2010; further: % of control where 0% means no effect; nearly all actives have a fitted effect of over 60% in size
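Quantitative HTS format; Huh7 Rab9-luciferase reporter cells (1500/well) receive compound 2 h post-plating, incubate 24 h at 37 °C, then get luciferase reagent for 10 min before luminescence reading.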
KinaseGlo FLuc: Counterscreen for Luciferase (Kinase-Glo TM) Inhibition. Luciferin 4-monooxygenase (Photuris pensylvanica), Q27757. Kinase-Glo luciferase, ATP luminescence, 8 min. Potency, µM (titrated, usually from 38.3 µM), for the others: at the top dose activity change, negative = inhibition, most hits filed as inhibitors. actives 0.28% (n = 200,000). AID 1379, 2008; further: on the % scale 0 is the no-effect control and ±100 the full control effect; nearly all actives have a fitted effect of over 60% in size
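Light output from Kinase-Glo luciferase with luciferin and 10 uM ATP in 50 mM imidazole pH 7.2, KCl, MgCl2, Tween 20, BSA; compound pin-delivered, 8-min ambient incubation, then luminescence read.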
SMN2 splice up: qHTS Assay for Enhancers of SMN2 Splice Variant Expression. HEK293 SMN2-luciferase splicing reporter, luminescence, 30-36 h. actives 2.8% (n = 210,000). Potency, µM (titrated, usually from 46.1 µM), inactives show at the highest dose activity change, positive = activation, hits mostly activators; further: % of control where 0% means no effect; nearly all actives have a fitted effect of over 55% in size
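qHTS luciferase splicing reporter: luminescence rises when SMN2 exon 7 is included in transfected HEK293 cells. Compound exposure lasted 30-36 h at 37C, with 4.5 mM final sodium butyrate as control, followed by a ONE-Glo read.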
NPC1 prom act: qHTS Assay for NPC1 Promoter Activators; Huh7 NPC1 promoter luciferase reporter, 24 h; Potency, µM (top dose mostly 9.22 µM), for the others: top-dose activation, usual class: activators; actives 2.4% (n = 320,000); AID 485313, 2010; further: % of control where 0% means no effect; nearly all actives have a fitted effect of over 60% in size
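NPC1 promoter–luciferase Huh7 cells; 24 h compound; luminescence.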
* = called active by the depositor; ? = inconclusive; · = not tested or not shown; [ ] = remark or other dose. Shown are actives, neighbours in structure and some others; about 7.5% of the full set was active somewhere. The call rests on the fitted dose curve; in most records, active means well fitted curve in the direction sought with a large enough effect; inconclusive means small, poorly fitted or top-dose-only effect, or another doubt; inactive means no such curve, though single readings can be large; an effect the other way counts as inactive or inconclusive. Potency means the concentration at half of the fitted maximal effect.

SMILES	ELG1 genotoxic	FLuc counter	Rab9 prom act	KinaseGlo FLuc	SMN2 splice up	NPC1 prom act
Cc1ccccc1CN1CCc2cc([N+](=O)[O-])ccc21	-5%	-6%	-1%	·	·	-4%
COc1cc(/C=C/[N+](=O)[O-])ccc1OC(=O)c1cc2ccccc2oc1=O	?	6µM*	10%	·	·	-18%
Cc1nc(-c2ccc(NC(=O)/C=C\C(=O)O)cc2)cs1	11%	9.5µM*	1%	-2%	14%	0%
Cc1cc(C(=O)N/N=C/c2cccc(Cl)c2Cl)no1	21µM*	11µM*	?	-4%	20%	?
Nc1ccn([C@@H]2CC[C@H](CO)O2)c(=O)n1	·	·	·	-1%[17.1 µM]	23%[20.6 µM]	·
Fc1ccccc1CSc1nnc(-c2cccs2)o1	8.2µM*	5.4µM*	1.8µM*	8%	13µM*	1.8µM*
Cc1ccc(NC(=O)C2Cc3ccccc3O/C2=N\O)cc1C (configuration not stated)	?	-12%	?	·	·	28%
CCCCNC(=O)C(CC)Sc1nnc(-c2cccc(F)c2)c(-c2cccc(F)c2)n1 (configuration not stated)	·	-1%	·	·	·	·
Cc1cc2cc(NC(=O)c3ccco3)ccc2[nH]1	14%	15µM*	?	-8%	27%	?
Cc1ccc(O)c(C(CC(=O)NCC2(c3ccccc3)CCCC2)c2ccccc2)c1 (configuration not stated)	·	0%	·	·	-65%	·
COc1ccc(-c2c(C)c3ccc(O)c(CN4CCCCC4)c3oc2=O)cc1OC	·	3%	·	·	·	·
COc1ccc(C(c2c(C)[nH]n(-c3ccccc3)c2=O)c2c(C)[nH]n(-c3ccccc3)c2=O)cc1OC	0%	19µM*	-6%	2%	2%	0%
Cc1cc(Br)ccc1SCC(=O)N1CCN(S(=O)(=O)c2ccccc2)CC1	16µM*	13µM*	?	·	·	?
CN(C)c1ccc(-c2nnc(-c3cccs3)o2)cc1	?	0.76µM*	0.32µM*	-13%	2.2µM*	0.5µM*
Cc1ccc(C)c(Cn2c(=O)cc(C)c3c(C)nn(-c4cccc(F)c4)c32)c1	·	-4%	·	·	·	·
O=C(c1ccc2c(c1)OCCO2)N(Cc1cccnc1)c1nc2c(F)cccc2s1	·	17µM*	·	·	·	·
c1coc(C2=Nc3cccc4cccc(c34)N2)c1	-5%	?	20%	-8%	-37%	13%
O=C(Nc1ncccc1Cl)C1COc2ccccc2O1 (configuration not stated)	?	17µM*	9%	-5%	-15%	-2%
Cc1oc2ncn(CC(C)C)c(=O)c2c1C(=O)NCc1cccc(Cl)c1	·	4%	·	·	·	·
O=C(CCl)Oc1ccc2occ(C(=O)c3cccs3)c2c1	12µM*	24µM*	?	0%	-1%	28%
COc1ccc2c(C)cc(SCC(=O)c3ccc4c(c3)OCO4)nc2c1	-7%	?	7%	1%	-11%	-1%
CC(C)(O)C#Cc1ccc(C(=O)Nc2ccc3c(c2)OCO3)s1	?	8.5µM*	?	·	·	2.8µM*
O=C(Nc1nccs1)c1ccccc1Br	7%	?	27%	·	·	6%
Cc1ccc(-c2nn[nH]n2)cc1	1%	?	-2%	2%	1%	-5%
COCCCNC(=O)N1CCN(c2nnc(C)c3c(C)n(-c4ccc(Cl)cc4)nc23)CC1	·	-2%	·	·	·	·
SMILES	ELG1 genotoxic	FLuc counter	Rab9 prom act	KinaseGlo FLuc	SMN2 splice up	NPC1 prom act
Cc1ccccc1CN1CCCN(CC(=O)Nc2ccc3c(c2)OCCO3)S1(=O)=O	·	-12%	·	·	·	·
Cc1c(NS(C)(=O)=O)cccc1-c1nc2cccnc2s1	-7%	17µM*	?	·	·	?
O=C(N/N=C/c1ccc(Br)cc1)c1ccc(F)cc1	?	6µM*	24%	-2%	13µM*	?
COc1nc(C)ccc1-c1noc(-c2ccccn2)n1	1.2µM*	6µM*	0.56µM*	-22%	8.9µM*	1.3µM*
CCN1C(=O)S/C(=C/c2cn(C)c3ccccc23)C1=O	5%	12µM*	-2%	-8%	15%	-2%
CCOC(=O)CSc1nnc(NC(=O)c2ccco2)s1	0%	-13%	-1%	·	·	2%
COc1cccc(CN(C(=O)c2oc3ccccc3c2C)C2CCS(=O)(=O)C2)c1 (configuration not stated)	·	3%	·	·	-4%	·
O=C(Nc1ccccc1Cl)c1ccccc1	?	-19%	22%	-1%	-19%	19%
Cc1cc2c(cc1S(=O)(=O)C(C)CC(=O)NC1CCC(C)CC1)OCC(=O)N2 (configuration not stated)	·	2%	·	·	·	·
COc1ccc(OC)c(S(=O)(=O)Nc2cccc(-c3ccc(N4CCCCC4)nn3)c2)c1	·	6µM*	·	·	·	·
COc1ccccc1/C=C/c1onc(C)c1S(=O)(=O)N1CCC(C(=O)N2CCC(C)CC2)CC1	·	4%	·	·	·	·
Cc1cc(-n2c(SCC(=O)NCc3ccccc3)nc3ccsc3c2=O)ccc1Cl	·	-11%	·	·	·	·
COc1ccc2nc(/N=C/c3c(C)[nH]n(-c4ccc(C)cc4)c3=O)sc2c1	4%	7.6µM*	22%	10µM*	?	11%
COc1ccc(Nc2nnc(SCC(=O)NC3CC3)s2)cc1	5%	19µM*	-3%	·	·	-4%
CN1CCN(C(CNC(=O)c2cccc(F)c2)c2ccc3c(c2)OCO3)CC1 (configuration not stated)	·	0%	·	·	·	·
CSc1nn(Cc2ccc(Br)cc2)c(N(C(C)=O)C(C)=O)c1S(=O)(=O)c1ccccc1	·	4%	·	·	-6%	·
CCc1ccc(C(=O)COC(=O)CNC(=O)Cc2ccccc2)cc1	3%	17µM*	1%	·	·	3%
COc1ccc(/C=N/NC(=O)c2cc(C34CC5CC(CC(C5)C3)C4)[nH]n2)cc1OC	3%	?	-3%	-1%	5%	-5%
Cc1nn(Cc2ccccc2Cl)c(Cl)c1C(=O)NCCc1ccccc1	?	3.8µM*	1.6µM*	1%	11µM*	4µM*
CCOc1ccccc1OCCCOc1ccc(C)cc1Br	11%	11µM*	19%	-3%	2%	4%
O=Cc1cn(-c2ccccc2)nc1-c1ccncc1	1%	-19%	0%	1%	?	2%
C=CCNCCCCOc1ccc(OCc2ccccc2)cc1	13µM*	17µM*	?	5%	24%	?
Oc1ccccc1-c1nnc(COc2ccccc2)o1	?	15µM*	4%	-4%	-4%	8%
CCN(c1cc(C)cc(C)c1)S(=O)(=O)c1nnc(NC(=O)c2ccccc2C)s1	·	3%	·	·	·	·

Compound activity deposited in PubChem BioAssay by National Center for Advancing Translational Sciences (NCATS).
